High-throughput results (PubChem BioAssay)
A selection: hits, their analogues and other compounds. The true share with any hit is near 18%.
RORg inh: ROR gamma (mouse) transcription inhibition; Drosophila S2 Gal4-RORgamma UAS-luciferase reporter, 20 h; Potency, µM (top dose mostly 53.6 µM), hits mostly inhibitors; hit rate 5.4% among 310,000; further: nearly all actives have a fitted effect of over 60% in size
Target sequence (P51450 whole entry, looked up, the tested form may be a part): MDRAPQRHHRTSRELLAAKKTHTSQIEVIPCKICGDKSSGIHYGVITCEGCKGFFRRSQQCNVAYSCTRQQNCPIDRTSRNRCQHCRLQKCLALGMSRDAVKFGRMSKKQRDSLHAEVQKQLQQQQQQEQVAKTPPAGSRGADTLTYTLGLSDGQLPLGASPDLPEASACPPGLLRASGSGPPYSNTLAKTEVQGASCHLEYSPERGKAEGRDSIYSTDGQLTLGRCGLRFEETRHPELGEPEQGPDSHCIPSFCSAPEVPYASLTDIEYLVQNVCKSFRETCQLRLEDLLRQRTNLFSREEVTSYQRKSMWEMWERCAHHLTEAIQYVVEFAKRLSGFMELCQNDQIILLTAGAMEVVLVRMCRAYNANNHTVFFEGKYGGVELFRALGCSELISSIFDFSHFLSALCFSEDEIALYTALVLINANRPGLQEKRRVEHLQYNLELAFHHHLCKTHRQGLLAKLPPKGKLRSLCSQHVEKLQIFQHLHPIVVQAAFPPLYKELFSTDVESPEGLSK
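Using a luciferase readout, inhibitors were identified by reduced reporter activity in Drosophila cells coexpressing a copper-inducible Gal4–ROR gamma fusion and UAS-driven Photinus luciferase, incubated 20 hr after 700 uM copper sulfate.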
DT40 TDP1 CPT: DT40-hTDP1 cell growth loss with CPT; hit rate 12% among 420,000; Potency, µM (highest dose often 46.2 µM), actives largely listed as inhibitors; chicken DT40 Tdp1-/-;hTDP1 cells + 20 nM CPT, ATP luminescence, 48 h; AID 686979; further: nearly all actives have a fitted effect of over 55% in size
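Chicken DT40 Tdp1-/- cells stably complemented with human TDP1 were seeded at 400 cells/well in medium containing 20 nM camptothecin, exposed to pin-transferred compounds, and grown at 37 °C for at least 48 hr. Viability was read as ATP luminescence.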
LDHA inh: LDHA (human) enzyme inhibition; P00338; purified LDHA, NADH/diaphorase-resazurin fluorescence; active compounds read low; activity change, % (values are at about 110 or 230 µM); hit rate 0.15% among 480,000; AID 1347041; in the data active means activity change below about -30%; inconclusive means mostly about -25% to -30%
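Remaining NADH was detected by diaphorase (0.133 mg/mL) converting 37 µM resazurin to fluorescent resorufin, read at 0 and 20 minutes. The preceding 5-minute room-temperature reaction used 2 nM LDHA, 0.2 mM sodium pyruvate and 0.06 mM NADH at pH 7.4.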
Gal4-VP16 FLuc: Gal4-VP16 reporter inhibition counter-screen; hit rate 3.5% among 310,000; AID 2546; Drosophila S2 Gal4-VP16 UAS-luciferase, luminescence, 20 h; Potency, µM (doses to about 53.6 µM), most hits filed as inhibitors;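 further: Gal4-VP16 expression switched on by copper sulfate through the metallothionein promoter; nearly all actives have a fitted effect of over 50% in size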
IL-1B inflam inh: inhibitors of inflammasome signaling (IL-1 beta secretion); THP-1 LPS/ATP IL-1B secretion, AlphaLISA, 16 h; active compounds read low; activity change, % at 57.5 µM; hit rate 4.7% among 360,000; AID 743279; in the data active means activity change below about -50%; inconclusive means mostly about -30% to -49%
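Secreted IL-1B measured by AlphaLISA bead assay after 16 h compound exposure of THP-1 cells; compounds (final up to 57.5 uM) added 1 h before LPS (250 ng/mL) and ATP (1.25 mM) stimulation; lower signal means less secretion.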
TDP1 cell noCPT: qHTS for Inhibitors of human tyrosyl-DNA phosphodiesterase 1 (TDP1): qHTS in cells in absence of CPT; hit rate 15% among 420,000; Potency, µM (titrated, usually from 46.2 µM), most hits filed as inhibitors; DT40 Tdp1-/- hTDP1 cells, no CPT, ATP luminescence, 48 h; further: nearly all actives have a fitted effect of over 55% in size
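A cellular qHTS used chicken DT40 cells lacking endogenous Tdp1 but carrying stably transfected human TDP1. Compounds were applied without camptothecin, and cell growth kinetics were judged by ATP-dependent luminescence after ≥48 hr.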
Numbers stand for hits; 0 = inactive; ? = inconclusive; - = not tested or not shown. Unless noted, the call rests on the fitted dose curve; in most records, active means well fitted curve in the direction sought with a large enough effect; inconclusive means small, poorly fitted or top-dose-only effect, or another doubt; inactive means no such curve, though single readings can be large; an effect the other way counts as inactive or inconclusive.

SMILES | RORg inh | DT40 TDP1 CPT | LDHA inh | Gal4-VP16 FLuc | IL-1B inflam inh | TDP1 cell noCPT
COc1ccc(Cn2cc(C(=O)O)c(=O)c3ccccc32)cc1 | 0 | ? | 0 | 0 | 0 | 23.1µM
O=C(CNc1cccc(C(F)(F)F)c1)N/N=C/c1cn(-c2ccccc2)nc1-c1ccccc1 | ? | 16.4µM | 0 | ? | ? | ?
COc1ccc(-c2cc(-c3ccc(Cl)cc3)n[nH]2)c(O)c1 | 8.9µM | ? | 0 | ? | ? | ?
COc1ccccc1NS(=O)(=O)c1cccc(NC(=O)c2nn(C)c(=O)c3ccccc23)c1 | - | ? | 0 | - | 0 | 23µM
O=[N+]([O-])c1ccc(CSc2ccc(S(=O)(=O)N3CCCC3)cn2)cc1 | - | ? | 0 | - | 0 | 23µM
COc1ccc(NC(=O)Nc2c(NC3CCCCC3)c3ccccc3oc2=O)c(OC)c1 | - | - | 0 | - | - | -
CN(C)S(=O)(=O)c1cc(NC(=O)CNCc2ccccc2)ccc1Cl | ? | 0 | 0 | 0 | 0 | ?
Cc1cc2nc3ccc(N(C)C)cc3nc2cc1N | - | ? | 0 | - | ? | 14.6µM
COc1ccc(CCNc2oc(-c3ccc(OC)cc3)nc2C#N)cc1 | - | - | 0 | - | - | -
CCCn1c(=O)c2c(nc(-n3nc(C)c(C)c3C)n2CC)n(C)c1=O | - | - | 0 | - | - | -
COc1ccc(CCNC(=O)c2cc([C@@H](NC(=O)OC(C)(C)C)C(C)C)sc2N)cc1OC | - | 16µM | 0 | - | ? | 18µM
Cc1sc(-c2cscn2)cc1Br | - | - | 0 | - | - | -
COc1ccc(C(=O)NCC(=O)N2CC=C(c3ccccc3)CC2)cc1OC | - | ? | 0 | - | 0 | 26µM
O=C(Nc1ccc2[nH]ccc2c1)c1ccc(F)cc1 | 11µM | 0 | 0 | ? | 0 | ?
COc1ccc(-c2[nH]nc3c2C(c2ccc4c(c2)OCO4)CC(=O)O3)cc1 (stereo unspecified) | - | - | 0 | - | - | -
Cc1ccc(C)c(NC(=O)Cn2c(=O)n(Cc3ccco3)c(=O)c3ccc(C(=O)NC4CCCC4)cc32)c1 | - | ? | 0 | - | - | 16µM
CCNc1ccccc1CP(=O)(c1ccccc1)c1ccccc1O (stereo unspecified) | 0 | ? | 0 | 0 | 0 | 2.59µM
O=C(COc1ccccc1-c1ccccc1)N/N=C/c1ccc2ccccc2c1 | ? | 1.2µM | 0 | 0 | 0 | 0.92µM
COCCn1cnc2c1c(=O)n(CC(=O)OCCOc1ccccc1F)c(=O)n2Cc1ccccc1 | - | - | 0 | - | - | -
CCCOc1ccccc1C1NC(=O)NC(C)=C1C(=O)OCCOC (stereo unspecified) | 0 | 0 | 0 | 0 | 0 | 0
Clc1ccc2oc(-c3ccccc3)cc(=NCCCN3CCOCC3)c2c1 | 0 | ? | 0 | 0 | -91.4 | ?
Cc1nn(CCC(=O)NCc2ccc(OC(C)C)cc2)c(=O)c2nn(-c3ccccc3)c(C)c12 | 0 | 0 | 0 | 0 | ? | 0
O=C(CSc1cn(CC(=O)N2CCCC2)c2ccccc12)Nc1ccc(C(F)(F)F)cc1 | - | - | 0 | - | - | -
O=C(NC1CCCC1)c1cnn2c(C(F)(F)F)cc(-c3ccco3)nc12 | 0 | 0 | 0 | ? | 0 | ?
Cc1cccc(C)c1OCc1cc(C(=O)N2CCCC2c2nonc2C)no1 (stereo unspecified) | 0 | ? | 0 | 0 | 0 | ?
SMILES | RORg inh | DT40 TDP1 CPT | LDHA inh | Gal4-VP16 FLuc | IL-1B inflam inh | TDP1 cell noCPT
CSc1c(C#N)c(N)nc2sc(C(=O)c3ccccc3)c(N)c12 | 0 | 0 | 0 | 0 | -73 | 0
O=C(NNC(=O)c1ccccc1F)c1ccco1 | 0 | 0 | 0 | 0 | 0 | 0
CCNc1nc(OCC)nc(N2CCC(Cc3ccccc3)CC2)n1 | 5.62µM | 0 | 0 | 3.98µM | 0 | ?
COc1cccc(/C=C/C(=O)c2ccc(C)cc2C)c1OC | - | - | 0 | - | - | -
CN1CCN(S(=O)(=O)c2ccc3ccccc3c2)CC1 | 0 | 0 | 0 | 0 | 0 | 0
Cc1ccccc1OCCNC(=O)c1cc(=O)c2ccccc2o1 | - | - | 0 | - | - | -
c1ccc(N2CCN(c3nc(N4CCCC4)c4nccnc4n3)CC2)cc1 | - | - | 0 | - | - | -
C/C(=N\NC(=O)c1cccc(S(=O)(=O)Nc2cccc(Cl)c2)c1)c1cccs1 | 5.01µM | ? | 0 | 3.98µM | 0 | ?
CCN(Cc1ccc2c(c1)OCO2)C(=O)NCc1nc(C)cs1 | - | - | 0 | - | - | -
CCNC(=S)NNC(=O)c1csc(C(C)C)c1 | 0 | 0 | 0 | 0 | 0 | 0
COc1ccc(NC(=O)C2(C)Cc3c(-c4ccc(NC(C)=O)cc4)ccnc3O2)cc1OC (stereo unspecified) | - | ? | 0 | - | 0 | 13µM
CCOC(=O)C1=C(C)Nc2ncnn2C1c1ccc(O)cc1 (stereo unspecified) | - | - | 0 | - | - | -
COc1ccc(C2CC(=O)c3c([nH]c(C(=O)OCc4ccccc4)c3C)C2)cc1 (stereo unspecified) | - | 11.6µM | 0 | - | - | ?
CC(C)c1ccc(N2CC(c3nc(-c4ccccn4)no3)CC2=O)cc1 (stereo unspecified) | - | - | 0 | - | - | -
CCc1ccc(-c2cc(C(F)F)n3nc(C)c(Br)c3n2)cc1 | - | - | 0 | - | - | -
COc1ccc(-c2[nH]c3c(c2-c2c(-n4cccc4)n(C)c(=O)[nH]c2=O)c(=O)[nH]c(=O)n3C)cc1OC | - | - | 0 | - | - | -
COc1ccc(CCNC(=O)c2cnn3ccccc23)c(OC)c1OC | 0 | ? | 0 | 0 | 0 | 23.1µM
Cc1ccc(C)c(N/C(N)=N/c2nc(C)cc(C)n2)c1 | 0 | 21µM | 0 | 0 | -111 | 13µM
CCOC(=O)[C@H]1[C@H]2COc3ccc(Cl)cc3[C@@H]2N2C(=O)c3ccc(Cl)cc3NC(=O)[C@@]12C | - | ? | 0 | - | 0 | 18.4µM
C/C=C(\C)C(=O)OC1Cc2cc3ccc(=O)oc3cc2OC1(C)C (stereo unspecified) | - | - | 0 | - | - | -
CCN(CC)CC1CCN(C(=O)c2cc3cccc([N+](=O)[O-])c3[nH]2)CC1 | - | - | 0 | - | - | -
COc1ccc(CN2C(=O)C(CC(=O)NCc3cccc4ccccc34)CC(C(=O)N(C(C)C)C(C)C)=C2C)cc1 (stereo unspecified) | - | ? | 0 | - | -70 | ?
Cc1cc(NC(=O)CSc2nccn2-c2cccc(C)c2C)no1 | 0 | ? | 0 | 0 | 0 | 21µM
O=C(/C=C/c1ccccc1O)c1ccccc1 | - | 20.6µM | 0 | - | -53.5 | 14.6µM
O=C(O)c1ccc(=O)oc1 | - | - | 0 | - | - | -
CC(NC(=O)c1cccc(F)c1)C12CC3CC(CC(C3)C1)C2 (stereo unspecified) | - | - | 0 | - | - | -
Cn1c(=O)c2c(nc(CN3CCc4ccccc4C3)n2CCCO)n(C)c1=O | 0 | 0 | 0 | 0 | 0 | ?
CCOc1ccc(NC(=O)CC2C(=O)N(c3ccc(OC)cc3)C(=O)N2CCc2cccs2)cc1 (stereo unspecified) | 0 | 0 | 0 | 0 | 0 | ?
CSc1cccc(NC(=O)/C(=C/c2ccccc2Cl)c2ccccc2)c1 | - | - | 0 | - | - | -
